This passage reports inhibition results from PubChem BioAssay AID488895 (Broad Institute, 2010).

The campaign covered roughly 340,000 compounds. About 120 (0.035%) were called active. Many of the other results were omitted from the sample, so actives are more common in it than they were. Unmarked numbers belong to inactive results.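 How the source made its calls: active means mean replicate inhibition at least 50% and at least half of replicates individually reaching 50%; inconclusive means only one of the two criteria met; inactive means neither criterion met.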

This test in a line: blockers of twin-arginine translocation in E. coli – MC4100, TorA-mCherry reporter, fluorescence, single point, primary screen (AID 488895).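 Further: exported cargo escapes ClpAP degradation while cytoplasmic cargo is degraded and loses fluorescence; 0% = median of neutral control wells and 100% = median of NaSCN control wells.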 The settings on record: E. coli MC4100 TorA-mCherry Tat export, at 10 µM, active compounds read high.
Turning to `CN1CCN(c2cc3c(cc2F)c(=O)c(C(=O)O)cn3CCF)CC1`, the inhibition is 81.7% (active).

As to `CCn1cc(C(=O)NCCC(=O)NCCO)c(=O)c2cc3c(cc21)OCO3`, the inhibition was 0.475%.

For the compound `CCn1c(CC(=O)Nc2ccccc2)nnc1SCC(=O)N1CCOCC1`, the inhibition was -5.24%.

`CN(CCc1ccccc1)C(=O)c1cccc(NC(=O)Cc2cccc(NC(=O)C3CCCN(C(=O)C4CCC4)C3)c2)c1` (stereo unspecified): the inhibition was 2.65%.

Take `CCNC(=O)CC1C(=O)N(c2ccc(OC)cc2)C(=S)N1CCc1ccncc1` (stereo unspecified): the inhibition was 5.06%.

As for `CC(C)c1ccc(NC(=O)C2CCCN(S(=O)(=O)c3cccnc3)C2)cc1` (stereo unspecified), the inhibition is -2.58%.

`CCn1ccnc1CN1CCCC(C(=O)c2ccc3c4c(cccc24)CC3)C1` (stereo unspecified): the inhibition was -0.858%.

In the case of `CC(=O)N1CCSc2ccc(S(=O)(=O)N3CCC(C)CC3)cc21`, the inhibition is 2.03%.

For the compound `Cc1nc2ccc(C(=O)N3CCSCC3)cc2s1`, the inhibition was -5.07%.

In the case of `CC(NC(=O)COc1cccnc1[N+](=O)[O-])c1ccc(Cl)cc1Cl` (stereo unspecified), the inhibition was -4.49%.

Take `CCn1cc(S(=O)(=O)c2cccc(C)c2)c(=O)c2cc(F)c(N3CCN(C)CC3)cc21`: the inhibition was -3.59%.

Consider `CC(C#N)OC(=O)c1cccnc1SCC(=O)Nc1ccc2c(c1)OCO2` (stereo unspecified), for which the inhibition was -6.97%.

Take `CCOC(=O)N1CCC(N2Cc3cccc(C(=O)Nc4c(C)cccc4CC)c3C2=O)CC1`: the inhibition was 14.7%.

Turning to `CC(=O)NC(=S)NNC(=O)c1ccc(Br)cc1`, the inhibition is 10.8%.

On to `CC(=O)c1ccc(NC(=O)C(C)OC(=O)c2ccc(NS(=O)(=O)c3ccc4[nH]c(=O)[nH]c4c3)cc2)cc1` (stereo unspecified), for which the inhibition is -1.62%.

For `O=C(NCC(=O)N(Cc1cccs1)C(C(=O)NC1CCCCC1)c1ccco1)c1cccs1` (stereo unspecified), the inhibition is 7.02%.

`Cn1ccc(=Nc2ccc(NC(=O)c3ccc(N=c4ccn(C)c5ccc([N+](=O)[O-])cc45)cc3)cc2)cc1`: the inhibition was 112% (active).

Take `O=C(/C=N/O)Nc1ccccc1`: the inhibition is 1.32%.

On to `O=C(NCCCN1CCN(c2ccc(F)cc2)CC1)Nc1ccc([N+](=O)[O-])cc1`, for which the inhibition was 10.8%.

Regarding `O=C(Cc1ccccc1F)NC1CCSc2ccccc21` (stereo unspecified), the inhibition was -4.99%.

As for `CCCOc1ccc2c3c(c(=O)oc2c1OCCC)CCC3`, the inhibition was 14.7%.

Take `COc1ccc(-c2nn(C)c(=O)c3ccccc23)cc1CNC(=O)C1CCCCC1`: the inhibition is 5.51%.

On to `COc1ccc(S(=O)(=O)Nc2cccc3c2O[C@H](CN(C)S(=O)(=O)c2ccc(OC)cc2)[C@@H](C)CN([C@H](C)CO)C3=O)cc1`, for which the inhibition is 0.274%.

Regarding `COc1ccc(Br)cc1/C=N/Nc1ccc(S(=O)(=O)Nc2ccccc2C(=O)O)cc1[N+](=O)[O-]`, the inhibition is -2.56%.

For the compound `COCC(=O)N1CCc2ccc(NC(=O)c3ccccc3Cl)cc2C1`, the inhibition was -8.59%.

As to `O=C(Nc1cccc(F)c1)NC1CCCCCCC1`, the inhibition was 3.94%.

What is called inhibition is the relative decrease from the control value, in per cent.
